Screening results deposited in PubChem BioAssay by National Center for Advancing Translational Sciences (NCATS).
AmpC inh detg = blocks E. coli AmpC beta-lactamase in detergent assay; AID 485294; 370,000 compounds, 0.041% hits; P00811; AmpC hydrolysis of nitrocefin, absorbance 480 nm, 0.01% Triton; Potency, µM (series often up to 114 µM), for the others: top-dose activity change, negative = inhibition, most hits filed as inhibitors;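 note: 0% = no-compound wells and -100% = no-enzyme wells; nearly all actives have a fitted effect of over 25% in size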
Target sequence (P00811 whole entry, looked up): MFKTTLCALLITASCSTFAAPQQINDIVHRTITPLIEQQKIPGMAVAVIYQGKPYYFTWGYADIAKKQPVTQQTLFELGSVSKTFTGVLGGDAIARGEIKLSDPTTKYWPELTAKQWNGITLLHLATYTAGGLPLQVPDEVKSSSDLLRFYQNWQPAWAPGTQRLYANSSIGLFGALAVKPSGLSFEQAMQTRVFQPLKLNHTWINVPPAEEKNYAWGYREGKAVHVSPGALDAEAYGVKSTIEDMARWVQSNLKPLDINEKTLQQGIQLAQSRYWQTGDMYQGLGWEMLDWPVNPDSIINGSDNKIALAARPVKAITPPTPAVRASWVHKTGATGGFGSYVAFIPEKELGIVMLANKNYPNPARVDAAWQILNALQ
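20 mM phosphate pH 7.0 + 0.01% (detergent screen) or 0.0001% Triton X-100; 5.3 nM AmpC reagent; cpd preinc 15 min RT; nitrocefin (800 uM stock) to start; A480 q20 s × 4 min; Activity was normalised to no-enzyme and no-compound control wells.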
SARS PLP yeast = blocks SARS-CoV papain-like protease in a yeast assay | S. cerevisiae expressing SARS-CoV PLpro, growth rescue | Potency, µM (highest dose often 32.9 µM), inactives show at the top dose activity, positive = growth rescue, actives largely listed as activators | 330,000 compounds, 0.19% hits | AID 485353; calls by dose curve; note: 0% is about no effect; nearly all actives have a fitted effect of over 55% in size
TbPYK inhibitor = inhibitors of Trypanosoma brucei pyruvate kinase; Q57TT1; TbPYK enzyme, Kinase-Glo Plus ATP luminescence, 45 min; Potency, µM (series often up to 76.8 µM), inactives show top-dose activity, negative = inhibition, hits mostly inhibitors; 410,000 compounds, 0.12% hits; AID 624173; note: % is set by controls: 0 for no effect and ±100 for the full control effect; nearly all actives have a fitted effect of over 50% in size
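In this concentration-response screen, enzyme-free wells defined baseline while DMSO plates tracked drift. Each reaction combined TbPYK, substrate, compound and 130 uM ADP for 45 min at room temperature. Kinase-Glo Plus luminescence gave the signal.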
AmpC no deterg = blocks E. coli AmpC beta-lactamase in detergent-free assay; P00811; AmpC nitrocefin hydrolysis, absorbance 480 nm, 0.0001% Triton; Potency, µM (top dose mostly 57.1 µM), inactives show top-dose activity change, negative = inhibition, most hits filed as inhibitors; 330,000 compounds, 0.52% hits; AID 485341;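 note: plate controls were no compound for no effect and no enzyme for full effect; nearly all actives have a fitted effect of over 20% in size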
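AmpC (5.3 nM in the dispensed reagent) in 20 mM phosphate pH 7.0 with 0.01% (detergent screen) or 0.0001% Triton X-100 was preincubated with compounds for 15 min at room temperature. Nitrocefin was then added from an 800 uM solution, and hydrolysis was followed at 480 nm.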
RE007 growth inh = less growth of the S. pombe RE007 Vpr strain; S. pombe RE007 Vpr strain, BacTiter-Glo ATP luminescence, 24 h; Potency, µM (doses to about 92.2 µM), without a hit: at the highest dose activity change, negative = less growth, hits mostly inhibitors; 360,000 compounds, 0.21% hits; active = well fitted falling curve with a large enough effect; inconclusive = small, poorly fitted or top-dose-only effect; inactive = no such curve, though single readings can be large or run the other way; note: % is set by controls: 0 for no effect and ±100 for the full control effect; nearly all actives have a fitted effect of over 50% in size
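Fission yeast RE007 carrying one integrated HIV-1 vpr copy, seeded at OD 0.01 in PMG+AL medium with 23 nL pinned compound. Grown 24 h at 30 degrees; viability read by BacTiter-Glo luminescence after 5 min.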
Sm TGR inh = blocks Schistosoma mansoni thioredoxin glutathione reductase. Potency, µM (doses to about 114 µM), inactives show at the top dose activity change, negative = inhibition, most hits filed as inhibitors. 360,000 compounds, 3% hits. Q962Y6. purified TGR, DTNB reduction, TNB absorbance 405 nm; note: % is set by controls: 0 for no effect and ±100 for the full control effect; nearly all actives have a fitted effect of over 60% in size
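TGR 20 nM + NADPH 100 uM (dispensed conc.), cpd preinc 15 min RT; start with NADPH (500 uM addition) then DTNB (15 mM addition). Kinetic TNB absorbance, 405 nm filter. Four-parameter Hill fit across titration.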
Starred values were filed as active, the others as inactive; ? = inconclusive; / = no result given; [ ] = dose if it differs, or a comment. An excerpt weighted towards active compounds, which were near 3.3% of everything screened. Unless noted, calls come from the whole dose curve; as a rule, active = well fitted curve in the direction sought with a large enough effect; inconclusive = small, poorly fitted or top-dose-only effect, or another doubt; inactive = no such curve, though single readings can be large; an effect the other way counts as inactive or inconclusive. Potency is the fitted concentration of half-maximal effect.

SMILES	AmpC inh detg	SARS PLP yeast	TbPYK inhibitor	AmpC no deterg	RE007 growth inh	Sm TGR inh
COc1cc(/C=C2\CC/C(=C\c3cc(OC)c(O)c(OC)c3)C2=O)cc(OC)c1O	?	4%	?	39%	5%	28µM*
O=C(CN1C(=O)/C(=C/c2ccco2)SC1=S)Nc1ccc(C(=O)O)c(O)c1	-6%	?	-21%	-42%	5%	14µM*
COc1ccc(-c2nc(CS(=O)CC(=O)NCc3cccnc3)c(C)o2)cc1 (stereo not drawn)	-5%	30%	0%	-2%	-4%	-33%
Cn1ncc2c(NCc3ccc(F)cc3)ncnc21	6%	/	-2%[15.4 µM]	/	/	14%
Cc1cc(C)c(S(=O)(=O)/N=C2\C=C(Nc3ccc(C(=O)O)cc3)C(=O)c3ccccc32)c(C)c1	-12%	-12%	?	13µM*	-17%	?
COc1ccc(C(=O)NNC(=O)c2ccccn2)cc1	-4%	-73%	?	9%	10µM*	1%
COc1ccc(OCC#CCN2CC(C)OC(C)C2)cc1 (stereo not drawn)	?	13%	3%	3%	13%	7.1µM*
CC(=O)c1c(-c2ccccc2)[nH]c2ccccc12	?	-6%	3%	-20%	0%	-18%
CC(/C=N/n1c(-c2n[nH]c3c2CCC3)n[nH]c1=S)=C\c1ccco1	-1%	-1%	?	-43%	20%	35µM*
O=C1C=CC(=O)N1c1ccc(OC(F)F)cc1	?	-135%	11µM*	-40%	2.8µM*	0.35µM*
Cc1ccc(C(=O)N2CCc3cc(CNC(=O)COc4ccccc4)ccc32)cc1	-2%	/	-16%	/	/	?
Cc1cc(NC(c2cccnc2)c2c(C)[nH]c3ccccc23)no1 (stereo not drawn)	?	2%	-6%	-30%	-1%	2.8µM*
Cc1nc(CCNC(=O)CC2C(=O)NCCN2Cc2ccoc2)nc2c1CCCC2 (stereo not drawn)	2%	0%	5%	15%	6%	28µM*
CN1CCN(c2cc(N3CCN(C(=O)c4ccco4)CC3)c3c4c(onc24)-c2ccccc2C3=O)CC1	-2%	-5%	-6%	99%	-15%	10µM*
Cc1ccc(C(=O)O)cc1Nc1nc2ccccc2n2nnnc12	-1%	/	1%	/	/	-14%
N#CCCn1c(=O)c(-c2cccs2)nc2cnc(N3CCNCC3)nc21	/	/	-12%	/	/	/
CC(=O)N(C)Cc1ccc(C(=O)CSc2nnc(C3CC3)n2C2CC2)cc1	4%	1%	-5%	-3%	7%	-3%
COc1ccc(C(=O)Nc2nnc(S(=O)(=O)N3CCN(c4ccc(C)cc4)CC3)s2)cc1	5%	/	0%	/	/	-4%
Cc1ccccc1C(=O)NC(=S)NCCc1ccccc1	-9%	26%	-8%	-21%	-24%	7.1µM*
Cc1cc2c(cc1S(=O)(=O)N(CCO)Cc1ccccc1)OCC(=O)N2	20%	/	-1%[15.4 µM]	/	/	5%
Cc1nnc(SCC2=C(C(=O)O)N3C(=O)C(NC(=O)Cn4ncc(Cl)c4C)C3SC2)s1 (stereo not drawn)	-1%	-4%	-13%	-17%	-6%	3.2µM*
O=C(N/N=C\c1c[nH]c2ccccc12)c1ccc(O)cc1	0%	-2%	-4%	-20%	23%	2%
O=C(NC1CCC(O)CC1)c1ccc(-c2ccc([N+](=O)[O-])cc2)o1 (stereo not drawn)	-14%	-1%	1%	-7%	22%	1.4µM*
CCCCC(CC)CNC(=O)c1ccc2c(=O)n(Cc3ccc(OC)cc3)c(=O)[nH]c2c1 (stereo not drawn)	8%	/	2%	/	/	4%
Cc1cccc(NC(=O)c2ccccc2NC(=O)C2CCCCC2)c1C	-7%	?	-2%	-32%	15%	13µM*
SMILES	AmpC inh detg	SARS PLP yeast	TbPYK inhibitor	AmpC no deterg	RE007 growth inh	Sm TGR inh
O=C(O)c1ccc(NC2=C/C(=N/S(=O)(=O)c3cccs3)c3ccccc3C2=O)cc1	/	/	-10%	/	?	/
O=C(CCN1CCN(C(=O)c2ccccc2)CC1)c1ccc(Br)cc1	2%	-25%	0%	80%	28µM*	0.32µM*
Nc1nonc1N/N=C/c1c(O)ccc2ccccc12	-10%	-2%	-6%	-33%	3%	4%
Cc1ccc(S(=O)(=O)N2CCCCC2)cc1C(=O)NCC1CCCO1 (stereo not drawn)	-10%	-3%	1%	-1%	1%	8%
COc1ccccc1-c1noc(-c2ccc(N3CCN(C)CC3)c([N+](=O)[O-])c2)n1	-1%	/	-1%	/	/	5%
CN(Cc1ccncc1)C1CC(=O)N(c2ccc(Cl)cc2)C1=O (stereo not drawn)	?	-12%	2%	-7%	50µM*	?
COc1ccc(C)cc1NC(=O)C1CCCN(c2ncnc3onc(C)c23)C1 (stereo not drawn)	2%	/	0%	/	/	0%
Cc1ccc(NC(=O)CN2C(=O)N/C(=C/c3ccco3)C2=O)cc1	-22%	-5%	-6%	?	-11%	50µM*
COc1cccc(CNC(=O)Cn2ncn3nc(-c4cccs4)cc3c2=O)c1OC	-9%	/	-6%	/	/	4%
O=C(NCc1cccc(Cl)c1)c1ccncc1	0%	-2%	-9%	142%	-1%	6%
Cc1cc(C)n(-c2ccc(NN=C(C#N)C#N)cc2)n1	-9%	-6%	-7%	-24%	-8%	32µM*
COc1ccc(C)cc1NC(=O)CSc1nc(=O)n(Cc2ccco2)c2c1CCC2	0%	/	?	/	/	35µM*
CCOc1cc(CNC(=O)C(NS(=O)(=O)c2cccs2)C(C)C)cc(OCC)c1OCC (stereo not drawn)	-4%	/	-8%	/	/	2%
FC(F)(F)c1cc(-c2ccco2)nc(NCc2ccccc2)n1	3%	-17%	1%	-20%	-12%	18µM*
COC(=O)C(=Cc1ccccc1[N+](=O)[O-])C(=O)OC	?	-4%	2%	-4%	-2%	7.1µM*
CC(C)CCNC(=O)c1ccc(C2SCC(=O)N2Cc2ccco2)cc1 (stereo not drawn)	-2%	13%	0%	-27%	15%	25µM*
COc1ccc(C2C(C(=O)c3ccccc3)N3c4ccccc4C=CC3C2[N+](=O)[O-])cc1 (stereo not drawn)	5%	-1%	-4%	-29%	-7%	40µM*
O=C(NCc1ccco1)c1c(Cl)cccc1Cl	/	/	-3%	/	3%	/
